The list is not random: actives were taken first. Their share in the collection is about 1.7%.
hERG WT inh: blocks the wildtype human KCNH2 potassium channel | Q12809 | U2OS, BacMam KCNH2, thallium flux FluxOr; hits give low values | activity change, % at 1.84 µM | 340,000 compounds, 0.37% hits;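 active = maximum activity change below -70%; inconclusive = maximum activity change between -70% and -50%; inactive = maximum activity change above -50%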
Target sequence (Q12809 whole entry, looked up): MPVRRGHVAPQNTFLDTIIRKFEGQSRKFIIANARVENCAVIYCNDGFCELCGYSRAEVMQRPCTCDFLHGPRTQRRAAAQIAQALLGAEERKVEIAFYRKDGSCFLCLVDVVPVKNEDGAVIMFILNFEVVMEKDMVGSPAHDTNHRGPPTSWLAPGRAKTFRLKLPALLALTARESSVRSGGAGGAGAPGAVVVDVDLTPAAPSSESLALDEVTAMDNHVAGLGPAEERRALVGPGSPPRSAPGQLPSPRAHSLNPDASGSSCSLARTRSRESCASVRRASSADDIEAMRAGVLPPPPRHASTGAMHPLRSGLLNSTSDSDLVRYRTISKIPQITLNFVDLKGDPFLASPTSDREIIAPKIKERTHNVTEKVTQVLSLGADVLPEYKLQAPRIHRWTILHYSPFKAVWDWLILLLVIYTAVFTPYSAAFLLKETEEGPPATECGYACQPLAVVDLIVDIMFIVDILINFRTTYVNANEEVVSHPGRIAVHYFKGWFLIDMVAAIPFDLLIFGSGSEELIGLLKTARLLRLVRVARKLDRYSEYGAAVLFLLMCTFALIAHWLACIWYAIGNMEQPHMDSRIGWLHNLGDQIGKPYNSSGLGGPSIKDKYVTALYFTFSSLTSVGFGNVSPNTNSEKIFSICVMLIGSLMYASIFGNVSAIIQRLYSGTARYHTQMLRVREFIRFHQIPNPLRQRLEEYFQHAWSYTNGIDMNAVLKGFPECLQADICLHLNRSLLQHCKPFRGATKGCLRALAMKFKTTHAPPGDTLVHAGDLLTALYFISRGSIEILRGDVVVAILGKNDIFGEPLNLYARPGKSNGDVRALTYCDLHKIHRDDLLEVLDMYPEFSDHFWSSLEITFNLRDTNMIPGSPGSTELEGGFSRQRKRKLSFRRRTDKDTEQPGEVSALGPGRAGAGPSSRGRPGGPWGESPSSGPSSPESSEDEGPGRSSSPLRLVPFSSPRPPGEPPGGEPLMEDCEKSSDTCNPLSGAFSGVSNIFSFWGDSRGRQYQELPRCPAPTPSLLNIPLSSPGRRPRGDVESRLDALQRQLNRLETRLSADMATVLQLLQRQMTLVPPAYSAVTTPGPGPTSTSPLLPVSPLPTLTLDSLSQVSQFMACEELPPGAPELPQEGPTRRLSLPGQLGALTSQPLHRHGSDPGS
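U2OS cells transduced with wild-type KCNH2 virus are loaded with FluxOr dye for 45 min, and thallium flux is measured in kinetic reads before and after stimulation buffer. Rate constants are normalized to DMSO controls.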
RXFP1 ag: RXFP1 (human) receptor agonism. Q9HBX9. HEK293T-RXFP1 cAMP TR-FRET, 30 min; response scale: percent of porcine relaxin response, buffer zero. Potency, µM (highest dose often 57.5 µM), for inactives: top-dose activation, actives largely listed as activators. 370,000 compounds, 0.3% hits. AID 2676; active = well fitted activation curve with a large enough effect; inconclusive = small, poorly fitted or top-dose-only effect; also: potency is read from the fitted curve at half-maximal effect; nearly all actives have a fitted effect of over 60% in size
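cAMP rise read by TR-FRET after 30 min, 37C compound exposure (up to 58 uM) in RXFP1-transfected HEK293 cells with Ro 20174 present. EC50 from Hill-equation fits, with 29 nM porcine relaxin as 100% and buffer as basal.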
Akt phos inh: inhibitors of Akt phosphorylation | Neuro2A IGF-stimulated pAkt S473 HTRF, 20 min; hits give low values | activity change, % for hits at 50 µM | 360,000 compounds, 0.32% hits; in the data active = activity change below about -80%; inconclusive = mostly about -51% to -80%
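Neuro2A cells in DMEM with 0.5% FBS, overnight at 37 deg C, given compound at single 50 µM final, then IGF (6 nM final) for 20 min at 37 deg C. Lysed; phospho-Akt Ser473 by HTRF after 24 h, 665/615 ratio.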
KCNH2 3.1 inh: inhibitors of human KCNH2 3.1 potassium channel isoform; U2OS KCNH2 3.1, thallium flux FluxOr; hits give low values; activity change, % (tested at about 1.8 µM); 340,000 compounds, 0.95% hits;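 active = maximum activity change below -70%; inconclusive = maximum activity change from -70% to -50%; inactive = maximum activity change above -50%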;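 also: thallium influx rate constant from kinetic fluorescence after stimulation buffer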
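Thallium flux via FluxOr fluorescence (Red40 quencher, 45 min loading) in U2OS cells virally expressing the KCNH2 3.1 isoform (1.77 x 10^8 /mL virus, overnight at 37 C). Rate constants from 2-min kinetic reads post-stimulation, normalised to positive and negative controls.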
RXFP1 antag: blocks the human relaxin receptor RXFP1 | HEK293-RXFP1, relaxin-stimulated cAMP HTRF, 30 min; hits give low values | Q9HBX9 | AID 1259400 | activity change, negative = inhibition, % at 57.5 µM | 350,000 compounds, 0.59% hits;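 active = activity change of -60% or lower, but not beyond a set lower limit; inconclusive = change between -60% and -40%, or beyond the set limit; inactive = change above -40%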
* marks the source's active call; other numbers are inactive results; i = inactive; ? = inconclusive; / = no result given. % is scaled to controls: 0 for no effect and ±100 for the full control effect.

SMILES	hERG WT inh	RXFP1 ag	Akt phos inh	KCNH2 3.1 inh	RXFP1 antag
Cc1cc(C)c(NC(=O)c2ccc3c(c2)NC(=O)C(C)S3)c(C)c1 (stereo not drawn)	-1.1	-1.9%	i	-3.1	0.3
Nc1nc(CN2CCC(Cc3ccccc3)CC2)nc(Nc2ccccc2)n1	-90.4*	-0.3%	i	-87.5*	-17.2
CCOCCSc1nc2c(c(=O)[nH]c(=O)n2C)n1CCCc1ccccc1	-0.1	0.7%	-113.6%*	-10.6	2.8
O=C(CN1CCN(C/C=C/c2ccccc2)CC1)Nc1ccccc1C(=O)NC1CC1	-90.7*	1.0%	i	-111.5*	-5.3
C=CCOc1ccccc1CN1CCC(CO)(CCOc2ccccc2)CC1	?	6.9%	i	-80.5*	-0.8
COc1ccc(C2CC(O)(c3ccccc3)Oc3cc(OC)c(OC)c(OC)c32)cc1 (stereo not drawn)	7.7	6.5%	i	7.9	/
Cc1ccc(S(=O)(=O)NC(C)(C)CSc2nnc(Nc3ccccc3)s2)cc1	1.1	-0.5%	i	-6.8	-6.9
CC(=O)c1ccc(Nc2nc(-c3sc(C)nc3C)cs2)cc1	-133.5*	/	i	5.4	-10.4
O=C(NCCc1ccccc1)C1CCCN(S(=O)(=O)c2cccnc2)C1 (stereo not drawn)	-253.9*	0.0%	i	11.7	-5.1
CCCOP(=O)(c1ccc(N(C)C)cc1)C(Nc1ccccc1)c1ccc(N(C)C)cc1 (stereo not drawn)	0.8	-0.4%	i	-21.0	-9.8
Cc1ccc(NC(=O)c2nc(S(=O)(=O)Cc3ccccc3C)ncc2Cl)cc1C	-1.7	-0.4%	i	-14.2	-74.1*
CC(=O)Nc1ccc(S(=O)(=O)NCCC(=O)Nc2cccc(Cl)c2)cc1	3.0	-0.5%	i	10.0	-2.4
COc1ccccc1CNC(=O)CSc1ncc2c(n1)-c1ccc(Cl)cc1N(Cc1ccccc1)S2(=O)=O	/	4.47µM*	/	/	7.5
Cc1cccc(NC(=O)c2ccc(-n3cccn3)c([N+](=O)[O-])c2)c1	-11.6	2.1%	-116.2%*	-2.8	-6.4
O=C(O)c1cc(NC(=O)c2ccc(Cl)c([N+](=O)[O-])c2)cc(C(=O)O)c1	-6.4	-0.6%	i	-16.9	-3.4
Cc1ccc(NC(=O)N2CCN(C(=O)c3ccco3)CC2)cc1Cl	-2.3	-3.0%	i	-2.8	-18.0
COc1ccc(CSc2nc3ccccc3c(=O)n2CCCN2CCOCC2)cc1F	31.4	0.8%	i	-18.3	-30.2
OC1(c2ccccc2)CC(c2ccccc2)c2ccccc2O1 (stereo not drawn)	-7.1	/	i	-2.4	-76.6*
COc1ccc(C(=S)N2CCN(c3ccccc3Cl)CC2)cc1OC	-11.8	0.7%	i	5.2	6.3
O=C(NC1CCCCCC1)c1cccs1	-83.2*	2.2%	i	-3.5	-1.1
O=C(O)c1cc2nc(-c3ccc(F)cc3)cc(C(F)(F)F)n2n1	-4.0	0.1%	i	-2.1	-14.9
CC(=O)c1ccc(/C=C/c2nc3ccccc3n2C)o1	-0.4	25.1µM*	i	-10.7	48.6
Cc1c(C(=O)N2CCCC2)oc2c1-c1nn(CC(=O)NCCCOC(C)C)cc1CC2	-6.5	-0.3%	i	-2.8	8.5
Cc1ccc(C(C)C)c(OCC(=O)N2CCC(c3nc4ccccc4o3)CC2)c1	/	2.1%	/	/	-98.3*
Cc1cc(OC(C)C(=O)N(Cc2cccs2)C2CCS(=O)(=O)C2)ccc1Cl (stereo not drawn)	5.9	2.6%	i	2.3	-4.0
SMILES	hERG WT inh	RXFP1 ag	Akt phos inh	KCNH2 3.1 inh	RXFP1 antag
CC(C)CCC(CCN1CCCC1)c1ccc2c(c1)OCO2 (stereo not drawn)	?	-1.6%	i	-104.7*	-14.1
CCOc1ccc(Nc2nc(NCC(=O)O)nc(N)c2[N+](=O)[O-])cc1	-1.2	1.6%	i	4.7	-3.7
Cc1c([N+](=O)[O-])cc(N2C(=O)C=CC2=O)cc1[N+](=O)[O-]	-0.2	/	i	17.9	?
Oc1ccc(/C=N/NC(=S)NC2CC3CCC2C3)cc1 (stereo not drawn)	-9.3	-0.9%	i	1.4	-25.0
Cc1ccc(N(CC(=O)Nc2c(C)n(C)n(-c3ccccc3)c2=O)S(C)(=O)=O)cc1C	0.6	-1.5%	-108.9%*	-11.6	-1.2
COc1ccc(/C=N/NC(=O)c2cccc([N+](=O)[O-])c2)cc1OC	4.7	1.6%	i	17.2	-5.7
CCn1cc(C(=O)Nc2ccc(Cl)cc2Cl)cn1	1.7	/	i	25.5	-35.7

Source: PubChem
